CF NFkB block = blocks PAF-induced NF-kB reporter in cystic fibrosis cells. KKLEB NF-kB-GFP reporter, GFP fluorescence overnight. 360,000 compounds, 0.86% hits. inhibition, % at 5 µM. AID 588850;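 active = at least 50% inhibition at 5 µM, scaled per plate between neutral and stimulator controls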;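 note: PAF is a Pseudomonas aeruginosa culture filtrate used as stimulus; plate controls were PAF-stimulated DMSO wells for no effect and unstimulated DMSO wells for full effect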
EWS-Fli inh = EWS/Fli transcriptional activity inhibition. A673 NR0B1-luciferase reporter, viability-normalised. inhibition, % at 12.6 µM. 350,000 compounds, 0.67% hits. AID 651661;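 active = mean inhibition of at least 50% after viability correction, with every replicate also passing that limit; inconclusive = mean reaches 50% but only one of two replicates passes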;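 note: firefly luciferase signal divided by Alamar Blue viability fluorescence both relative to DMSO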
LGR2 inh = inhibitors of bursicon-induced Drosophila LGR2 receptor cAMP signaling; inhibition, % at 9.99 µM; HEK293 LGR2, CRE-luciferase, bursicon-stimulated, 4 h; 380,000 compounds, 0.35% hits; AID 720647;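 active = drop in luminescence signal, shown as inhibition above about 50% in the replicate tests, limit read from the data, passing the limit was not always enough; inconclusive = probably only some replicates passing the limit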;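 note: agonist challenge used bursicon conditioned medium at about half maximal strength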
Shn3 3UTR inh = reduces Shn3 3'UTR luciferase signal in osteoblasts | 360,000 compounds, 0.52% hits | AID 588674 | Clone20 osteoblast Shn3 3'UTR firefly luciferase, 24 h | inhibition, % at 12.5 µM;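 active = mean inhibition of at least 75% with every replicate also reaching 75%; inconclusive = mean inhibition at least 75% but some replicate below; inactive = mean inhibition below 75%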;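 note: 0% = median of neutral control wells and 100% = pilot-screen positive control compound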
PAX8 inh HTS = inhibitors of PAX8 transcriptional activity in RMG-I cells | inhibition, % at 12.6 µM | 360,000 compounds, 1.2% hits | RMG-I TPO-luciferase reporter, SteadyGlo, 24 h;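 active = mean replicate inhibition at least 60% with every replicate also reaching 60%; inconclusive = only one of the two criteria is met; inactive = mean below 60% and not all replicates reaching 60%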;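 note: luciferase light reporting Pax8 driven TPO promoter activity; plate controls were median of neutral control wells for no effect and mitoxantrone controls for full effect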
KKLEB tox = CF airway cell cytotoxicity counter-screen; KKLEB CF airway cells viability, ATPlite luminescence, overnight; active compounds read low; cells stimulated with P. aeruginosa culture filtrate; activity change (cytotoxicity), % at 5 µM; 360,000 compounds, 0.36% hits; AID 602141;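 active = corrected activity change at or below -50% at 5 µM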
Starred values were filed as active, the others as inactive; u = inconclusive; x = no result given; ! = repeats disagree. Only some compounds are listed: those with a hit (about 2% of all), similar ones and a draw of the others.

SMILES	CF NFkB block	EWS-Fli inh	LGR2 inh	Shn3 3UTR inh	PAX8 inh HTS	KKLEB tox
C[C@@H]1CN([C@H](C)CO)C(=O)c2cc(NS(=O)(=O)c3ccc(Cl)cc3)ccc2O[C@@H](C)CCCCO[C@H]1CN(C)Cc1ccc2c(c1)OCO2	x	14	-1	x	90*!	x
NC(=O)c1cccc2c1-c1ccccc1/C2=N/NC(N)=S	-43	0	-4	-2	-11	8
C[C@H](CO)N1C[C@H](C)[C@@H](CN(C)S(=O)(=O)c2ccc(Cl)cc2)OCCCC[C@H](C)Oc2ccc(NC(=O)Nc3ccc(F)cc3)cc2C1=O	x	23	10	x	46	x
COc1cccc(S(=O)(=O)N2CC[C@H]3[C@@H](CO)N(C)c4ccc(C#Cc5ccc(F)cc5)cc4[C@H]32)c1	x	5	20	x	85*	x
O=C(CSc1nnc(-c2ccccc2)o1)Nc1ccccc1F	-8	78*	24	43	26	1
COc1cccc(NC(=O)C(NCCc2ccc(S(N)(=O)=O)cc2)c2ccccc2)c1 (centres undefined)	-14	11	16	8	74*	9
CCOC(=O)Nc1ccc2c(c1)C(=NO)c1ccccc1-2	-3	21	-21	92*	-83	23
CC(C)c1ccccc1-n1c(SCC(=O)N2CCc3ccccc3C2)nc2ccccc2c1=O	8	13	30	96*	7	-7
CCOC(=O)CSc1nnc(-c2c[nH]c3ccccc23)o1	-11	-22	-5	-9	1	-14
COc1ccc(S(=O)(=O)N2CCCCN3[C@H](C2)[C@@H](c2ccc(C#CC(C)C)cc2)[C@@H]3CO)cc1	x	11	-7	x	91*	x
CCCNC(=O)N(C)C[C@H]1Oc2cc(C3=CCCCC3)ccc2S(=O)(=O)N([C@H](C)CO)C[C@@H]1C	x	12	9	x	-37	x
CC(=O)c1cccc(Nc2ncnc3ccc(Br)cc23)c1	46	6	-3	1	14	-11
O=C(Nc1ccccc1F)c1coc(=O)c(Br)c1	-6	-32	-55	-24	-1	9
COc1ccc(NC(=O)N2CCCCN3[C@@H](CO)[C@@H](c4ccc(C#Cc5ccccc5)cc4)[C@@H]3C2)cc1	x	1	x	x	111*	x
Cc1ccc(-n2nc3c(N4CCC(C(=O)NCCc5cccs5)CC4)nnc(C)c3c2C)cc1	33	x	-2	53	71*	-14
COc1ccc(/C=C/c2c([N+](=O)[O-])c(=O)n(C)c(=O)n2C)c(OC)c1	22	-13	24	-30	30	3
COc1ccccc1C#Cc1ccc([C@H]2[C@H](C#N)N(C(=O)C3CC3)[C@H]2CO)cc1	x	18	35	x	91*	x
O=C(CCN1C(=O)/C(=C/c2ccccc2Cl)SC1=S)N1CCOCC1	72*	x	24	0	1	-11
C[C@@H]1CCCCO[C@H](CN(C)Cc2ccc(C(=O)O)cc2)[C@@H](C)CN([C@H](C)CO)C(=O)c2cc(NC(=O)Nc3ccc(C(F)(F)F)cc3)ccc2O1	x	-7	-16	x	-14	x
CO[C@H]1CN(C)C(=O)c2cc(NC(=O)c3ccc(-c4ccccc4)cc3)ccc2OC[C@H](C)NC[C@@H]1C	x	58*	7	x	28	x
CCC(=O)N1CC2(C1)[C@H](c1ccc(-c3ccc(F)cc3)cc1)[C@@H](CO)N2C(C)=O	x	2	-3	x	x	x
COc1cc(/C=C2/C(=O)CNC2=O)ccc1O	5	x	1	7	-11	15
CC1(C)CC(=O)C=C(c2ccc(Oc3ccccc3)cc2)C1=O	-1	-28	-19	-1	-2	-21
C[C@@H]1CCCCO[C@H](CN(C)Cc2ccc(Cl)c(Cl)c2)[C@H](C)CN([C@@H](C)CO)C(=O)c2cc(NC(=O)Nc3ccc(F)cc3)ccc2O1	25	4	-6	41	75*	2
Cc1ccccc1-n1c(SCC(=O)c2c(N)n(C)c(=O)n(C)c2=O)nnc1-c1cccnc1	-10	-7	-2	11	18	0
SMILES	CF NFkB block	EWS-Fli inh	LGR2 inh	Shn3 3UTR inh	PAX8 inh HTS	KKLEB tox
C[C@H]1CN([C@@H](C)CO)C(=O)c2cccc(NC(=O)Nc3cccc4ccccc34)c2O[C@@H]1CN(C)C(=O)Nc1ccc(C(F)(F)F)cc1	x	8	5	x	74*	x
Cc1ccc(N2C(=O)c3cccc4c([N+](=O)[O-])ccc(c34)C2=O)c2cccnc12	20	17	24	92*	15	-2
CCN1[C@@H]2c3ccc(C4=CCCCC4)c(=O)n3C[C@H]1[C@H](CO)[C@H]2C(=O)NCCc1ccncc1	x	-3	9	x	x	x
C[C@H]1CN([C@@H](C)CO)C(=O)c2cc(NS(=O)(=O)c3ccccc3)ccc2O[C@@H]1CN(C)Cc1ccc(Oc2ccccc2)cc1	x	-16	19	x	92*	x
COCCCNc1nnc(Cc2ccc(Cl)cc2)c(=O)[nH]1	19	58*	16	-10	16	-10
O=C(NCc1ccccc1)C(c1ccccc1)N(Cc1ccccc1)C(=O)Cc1ccccc1 (centres undefined)	x	71*	x	x	79*	x
C[C@H]1CN([C@@H](C)CO)S(=O)(=O)c2ccc(-c3cccnc3)cc2O[C@H]1CN(C)C(=O)CN(C)C	x	-2	-7	x	x	x
COc1cc(/C=C/c2ccc3c(Br)cc(Br)c(O)c3n2)ccc1O	18	32	-1	38	73*	-2
C[C@H](CO)N1C[C@H](C)[C@H](CN(C)Cc2cccnc2)Oc2cc(/C=C/c3ccccc3)ccc2S1(=O)=O	x	6	-3	x	0	x
C[C@H]1CCCCO[C@@H](CN(C)Cc2ccc(C(=O)O)cc2)[C@@H](C)CN([C@@H](C)CO)C(=O)c2cc(NC(=O)Cc3ccccc3)ccc2O1	x	-7	8	x	-8	x
C[C@@H]1CCCCO[C@H](CN(C)S(=O)(=O)c2ccc(F)cc2)[C@@H](C)CN([C@@H](C)CO)C(=O)c2cc(NC(=O)Nc3ccc(C(F)(F)F)cc3)ccc2O1	x	49	14	x	65*	x
O=C(Nc1ccc(Cl)cc1)Nc1nnc(-c2ccncc2)s1	84*	x	u	-15	2	-89*
C[C@H](CO)N1C[C@H](C)[C@H](CN(C)C)Oc2ccc(NS(=O)(=O)c3ccc(F)cc3)cc2C1=O	x	-10	-8	x	2	x
CC=Cc1ccc2n(c1=O)C[C@@H]1[C@@H](CO)[C@H](C(=O)NCc3ccc(F)cc3)[C@H]2N1CCC (mixture of isomers)	x	-1	-6	x	x	x
Cc1cc(C(C)(C)CC(C)(C)C)ccc1OCCOCC[N+](C)(C)Cc1ccccc1	63*	40	38	88*	72*	-22

Screening data from PubChem.
